The values below come from PubChem BioAssay (Tox21).

Records with an inconclusive call do not appear. A number with no mark means an inactive call. Active and inactive are the calls of the source. Unless noted, calls come from the whole dose curve.

Assay [1] has as its target Peroxisome proliferator-activated receptor delta (Homo sapiens) (UniProt Q03181). The assay can be described thus: qHTS assay to identify small molecule agonists of the peroxisome proliferator-activated receptor delta (PPARd) signaling pathway (AID 743212). Put shortly:
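HEK293H UAS-bla reporter cells, human PPARd system; compounds delivered in DMSO after 5 h plating, then at 37 C. Beta-lactamase FRET read, 2 h RT substrate step.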

Assay [2] in a line: qHTS assay to identify small molecule antagonists of the peroxisome proliferator-activated receptor delta (PPARd) signaling pathway - cell viability counter screen (AID 743213; active = well fitted curve in the direction sought with a large enough effect in the repeat runs; an effect the other way counts as inactive or inconclusive; note: nearly all actives have a fitted effect of over 50% in size). Put shortly:
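HEK293H PPARd UAS-bla cells, 5 h pre-incubation, compound + L165041 300 nM final, 17 h 37 C; B/G FRET substrate 2 h RT; then CellTiter-Glo 30 min RT, luminescence.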
A general note: Quantitative high-throughput screening tests each substance at several concentrations.

Assay [3] deals with Peroxisome proliferator-activated receptor delta (Homo sapiens) (UniProt Q03181). The assay can be described thus: qHTS assay to identify small molecule antagonists of the peroxisome proliferator-activated receptor delta (PPARd) signaling pathway (AID 743215; active = well fitted inhibition curve with a large enough effect in the signal ratio in the repeat runs, not every such curve was filed as active; the % refers to the signal ratio;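 note: cells stimulated with agonist L165041 at 300 nM final during compound exposure; series mostly up to about 62 µM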). Put shortly: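 PPARd-bla HEK293H cells (UAS-bla reporter) preincubated 5 h, then given compound plus 300 nM final L165041 agonist for 17 h at 37 C. Beta-lactamase activity read by LiveBLAzer B/G FRET substrate fluorescence after 2 h at room temperature.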

Assay [4] is described as follows: qHTS assay to identify small molecule agonists of the farnesoid-X-receptor (FXR) signaling pathway - cell viability counter screen (AID 743218; active = well fitted curve in the direction sought with a large enough effect in the repeat runs; an effect the other way counts as inactive or inconclusive; note: nearly all actives have a fitted effect of over 45% in size). In a few lines: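 FXR-UAS-bla HEK 293T cells exposed to compounds for 16 h at 37C. Cytotoxicity read in the same wells by CellTiter-Glo luminescence after 30 min at room temperature, following the beta-lactamase FRET read.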

The target in assay [5] is Bile acid receptor (Homo sapiens) (UniProt Q96RI1). The assay can be described thus: qHTS assay to identify small molecule agonists of the farnesoid-X-receptor (FXR) signaling pathway (AID 743220; active = well fitted activation curve with a large enough effect in the signal ratio in the repeat runs, not every such curve was filed as active; the % refers to the signal ratio). Put shortly: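 Beta-lactamase reporter under UAS control in GeneBLAzer FXR HEK 293T cells (5000/well) measured with LiveBLAzer FRET substrate after 2 h at room temperature. Compound exposure lasted 16 h at 37C.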

Assay [6] is described as follows: qHTS assay to identify small molecule antagonists of the farnesoid-X-receptor (FXR) signaling pathway - cell viability counter screen (AID 743221; active = well fitted cell-killing curve with a large enough effect in the repeat runs, not every such curve was filed as active; note: nearly all actives have a fitted effect of over 50% in size). Put shortly: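 Cytotoxicity is taken from ATP luminescence (CellTiter-Glo, 30 min, room temperature) in FXR-bla HEK 293T cells previously incubated 16 h at 37 C with compound and chenodeoxycholic acid at 50 uM final.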

Assay [7] concerns the target Vitamin D3 receptor (Homo sapiens) (UniProt P11473). The assay can be described thus: qHTS assay to identify small molecule agonists of the vitamin D receptor (VDR) signaling pathway (AID 743222). Put shortly:
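VDR-bla cells plated 4 h at 37 C, then exposed to compounds for 16 h at 37 C. Beta-lactamase reporter activity measured by fluorescence after 2 h room-temperature loading with LiveBLAzer B/G FRET substrate.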

Assay [8] has the same target. The assay can be described thus: qHTS assay to identify small molecule antagonists of the vitamin D receptor (VDR) signaling pathway (AID 743223; active = well fitted inhibition curve with a large enough effect in the signal ratio in the repeat runs, not every such curve was filed as active; the % refers to the signal ratio). In a few lines:
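Quantitative HTS in VDR-bla reporter cells stimulated with 1alpha,25-dihydroxyvitamin D3, 3 nM final. Compound exposure 16 h, 37C, 5% CO2. Read-out: beta-lactamase FRET substrate fluorescence, 2 h RT.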

The nature of assay [9]: qHTS assay to identify small molecule agonists of the vitamin D receptor (VDR) signaling pathway - cell viability counter screen (AID 743224; active = well fitted curve in the direction sought with a large enough effect in the repeat runs; an effect the other way counts as inactive or inconclusive; note: nearly all actives have a fitted effect of over 50% in size; note: potency is the fitted concentration of half-maximal effect). In a few lines: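 VDR-bla cells, 4 h after plating, exposed to compounds for 16 h at 37C; viability then read in the same wells as CellTiter-Glo luminescence after 30 min at room temperature, following the bla FRET read.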
The nature of assay [10]: qHTS assay to identify small molecule antagonists of the vitamin D receptor (VDR) signaling pathway - cell viability counter screen (AID 743225; active = well fitted curve in the direction sought with a large enough effect in the repeat runs; an effect the other way counts as inactive or inconclusive; note: nearly all actives have a fitted effect of over 50% in size). In a few lines: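 Same-well multiplex: following 16 h treatment of HEK 293T cells carrying a UAS-driven beta-lactamase reporter with compound and agonist (3 nM final), and a 2 h FRET substrate step, CellTiter-Glo was added and luminescence read after 30 min.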

Assay [11] can be described thus: qHTS assay to identify small molecule agonists of the NFkB signaling pathway (AID 1159509; active = well fitted curve in the direction sought with a large enough effect in the signal ratio in the repeat runs, not every such curve was filed as active; the % refers to the signal ratio; note: series mostly up to about 61 µM). In a few lines:
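NFkB-bla ME-180 cells with a beta-lactamase reporter under an NF-kB response element were plated overnight, treated with compounds in DMSO for 5 hr at 37 C, then loaded with FRET substrate for 1.5 hr at room temperature.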

Assay [12] can be described thus: qHTS assay to identify small molecule agonists of the NFkB signaling pathway - cell viability counter screen (AID 1159515). Note: series mostly up to about 61 µM; nearly all actives have a fitted effect of over 55% in size. In a few lines: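 NFkB-bla ME-180 cells, 2,000/well, plated overnight at 37 C; compound added for 5 hr at 37 C. Viability read in the same wells as the bla reporter, by CellTiter-Glo luminescence after 30 min at room temperature.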
The nature of assay [13]: qHTS assay to identify small molecule agonists of the endoplasmic reticulum stress response signaling pathway (AID 1159516; active = well fitted activation curve with a large enough effect in the signal ratio in the repeat runs, not every such curve was filed as active; the % refers to the signal ratio). Put shortly: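 CellSensor ESRE-bla HeLa cells, 1,500 per well, plated overnight, then exposed to compounds for 5 hr at 37 C. Beta-lactamase reporter read with LiveBLAzer B/G FRET substrate after 2 hr at room temperature, 405 nm excitation, 460 and 530 nm emission.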

Assay [14] can be described thus: qHTS assay to identify small molecule agonists of the endoplasmic reticulum stress response signaling pathway - cell viability counter screen (AID 1159517). Put shortly: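 Cells, HeLa ESRE-bla; density, 1,500/well; dosing, 5 hr at 37 C, 5% CO2; readout, CellTiter-Glo luminescence after 30 min RT.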
The nature of assay [15]: qHTS assay to identify small molecule antagonists of the retinoid-related orphan receptor gamma (ROR-gamma) signaling pathway - cell viability counter screen (AID 1159520; active = well fitted curve in the direction sought with a large enough effect in the repeat runs; an effect the other way counts as inactive or inconclusive; note: nearly all actives have a fitted effect of over 50% in size; note: potency is the fitted concentration of half-maximal effect). Put shortly: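 Cytotoxicity was read from cellular ATP (CellTiter-Glo luminescence) after 16 hr at 37 C with 1 uM doxycycline induction. The inducer was added 2 hr after compound transfer to Tet-on ROR gamma CHO cells.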

Assay [16] can be described thus: qHTS assay to identify small molecule agonists of the AP-1 signaling pathway - cell viability counter screen (AID 1159525). Note: nearly all actives have a fitted effect of over 55% in size. Note: potency is the fitted concentration of half-maximal effect. In a few lines:
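Luminescent ATP readout (Cell Titer Glo, 30 min RT), normalised to DMSO and tetra n-octyl ammonium bromide controls. Cells were ME-180 AP-1-bla in 0.5% dialyzed FBS Opti-MEM, with a 5 h, 37 °C compound exposure.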

The nature of assay [17]: qHTS assay to identify small molecule agonists of the AP-1 signaling pathway (AID 1159526).
For assay [18], the target named is Retinoic acid receptor RXR-alpha (Homo sapiens) (UniProt P19793). The assay can be described thus: qHTS assay to identify small molecule agonists of the RXR signaling pathway (AID 1159527). Note: nearly all actives have a fitted effect of over 35% in size. Note: potency is the fitted concentration of half-maximal effect. Put shortly: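 Compounds in DMSO were added to RXR-alpha-UAS-bla HEK 293T cells kept in 2% charcoal-stripped serum, and incubated 16 hr at 37 C with 5% CO2. Reporter signal came from a 2 hr B/G FRET substrate step.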

For assay [19], the target named is Bile acid receptor (Homo sapiens) (UniProt Q96RI1). The assay can be described thus: qHTS assay to identify small molecule antagonists of the farnesoid-X-receptor (FXR) signaling pathway (AID 743217; active = well fitted inhibition curve with a large enough effect in the signal ratio in the repeat runs, not every such curve was filed as active; the % refers to the signal ratio). In a few lines: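 FXR-UAS-bla HEK 293T cells (beta-lactamase reporter) given compound plus chenodeoxycholic acid (50 uM final), 16 h at 37C. LiveBLAzer B/G FRET substrate added for 2 h at room temperature; fluorescence read.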

Assay [20] deals with Nuclear receptor ROR-gamma (Homo sapiens) (UniProt P51449). Nature of the assay: qHTS assay to identify small molecule antagonists of the retinoid-related orphan receptor gamma (ROR-gamma) signaling pathway (AID 1159521; active = well fitted curve in the direction sought with a large enough effect in the repeat runs; an effect the other way counts as inactive or inconclusive; note: nearly all actives have a fitted effect of over 50% in size; note: potency is the fitted concentration of half-maximal effect). Put shortly:
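Inducible-expression reporter assay: doxycycline (1 uM final) switched on RORγ in CHO cells bearing a ROR response element-luciferase construct, with test compounds present from 2 h beforehand. Decreased luminescence after 16 h defined antagonist activity.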

Chain of Peroxisome proliferator-activated receptor delta (Homo sapiens) (Q03181 whole entry, looked up): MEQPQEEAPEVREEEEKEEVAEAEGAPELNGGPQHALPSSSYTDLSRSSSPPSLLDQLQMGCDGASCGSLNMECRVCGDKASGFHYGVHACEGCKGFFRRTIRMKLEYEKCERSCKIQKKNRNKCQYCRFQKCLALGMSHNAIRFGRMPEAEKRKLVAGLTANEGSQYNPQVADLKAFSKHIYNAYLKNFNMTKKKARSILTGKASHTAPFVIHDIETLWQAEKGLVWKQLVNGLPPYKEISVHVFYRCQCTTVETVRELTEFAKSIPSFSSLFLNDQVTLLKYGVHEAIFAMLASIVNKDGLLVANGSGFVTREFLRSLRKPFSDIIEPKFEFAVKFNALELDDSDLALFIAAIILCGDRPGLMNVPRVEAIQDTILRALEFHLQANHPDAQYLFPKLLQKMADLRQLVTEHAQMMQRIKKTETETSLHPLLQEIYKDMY
Chain of Bile acid receptor (Homo sapiens) (Q96RI1 whole entry, looked up): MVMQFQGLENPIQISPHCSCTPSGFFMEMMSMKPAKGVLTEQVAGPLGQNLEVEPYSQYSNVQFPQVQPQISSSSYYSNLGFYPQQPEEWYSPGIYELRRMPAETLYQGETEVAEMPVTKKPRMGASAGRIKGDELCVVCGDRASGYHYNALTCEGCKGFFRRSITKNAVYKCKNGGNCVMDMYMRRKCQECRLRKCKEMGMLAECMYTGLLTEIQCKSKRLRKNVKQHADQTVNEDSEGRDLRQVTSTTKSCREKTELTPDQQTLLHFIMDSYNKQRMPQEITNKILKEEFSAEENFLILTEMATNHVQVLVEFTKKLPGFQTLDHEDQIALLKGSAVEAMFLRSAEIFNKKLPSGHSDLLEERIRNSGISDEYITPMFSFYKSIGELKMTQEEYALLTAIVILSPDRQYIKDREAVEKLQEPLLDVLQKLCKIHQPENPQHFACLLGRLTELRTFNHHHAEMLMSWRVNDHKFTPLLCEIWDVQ
Chain of Retinoic acid receptor RXR-alpha (Homo sapiens) (P19793 whole entry, looked up): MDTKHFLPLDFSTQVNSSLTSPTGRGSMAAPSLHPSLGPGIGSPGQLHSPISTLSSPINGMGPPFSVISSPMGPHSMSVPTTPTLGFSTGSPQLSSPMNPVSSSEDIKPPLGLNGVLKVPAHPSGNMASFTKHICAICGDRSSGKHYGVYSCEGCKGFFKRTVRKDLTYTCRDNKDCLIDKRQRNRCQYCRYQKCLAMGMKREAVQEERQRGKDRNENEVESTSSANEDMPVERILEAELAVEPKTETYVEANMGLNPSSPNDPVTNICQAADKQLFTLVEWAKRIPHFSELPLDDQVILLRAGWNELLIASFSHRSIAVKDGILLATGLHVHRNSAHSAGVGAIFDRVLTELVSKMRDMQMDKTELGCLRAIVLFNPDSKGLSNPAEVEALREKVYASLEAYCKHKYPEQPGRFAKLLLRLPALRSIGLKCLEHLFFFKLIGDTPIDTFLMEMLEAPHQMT
Chain of Vitamin D3 receptor (Homo sapiens) (P11473 whole entry, looked up): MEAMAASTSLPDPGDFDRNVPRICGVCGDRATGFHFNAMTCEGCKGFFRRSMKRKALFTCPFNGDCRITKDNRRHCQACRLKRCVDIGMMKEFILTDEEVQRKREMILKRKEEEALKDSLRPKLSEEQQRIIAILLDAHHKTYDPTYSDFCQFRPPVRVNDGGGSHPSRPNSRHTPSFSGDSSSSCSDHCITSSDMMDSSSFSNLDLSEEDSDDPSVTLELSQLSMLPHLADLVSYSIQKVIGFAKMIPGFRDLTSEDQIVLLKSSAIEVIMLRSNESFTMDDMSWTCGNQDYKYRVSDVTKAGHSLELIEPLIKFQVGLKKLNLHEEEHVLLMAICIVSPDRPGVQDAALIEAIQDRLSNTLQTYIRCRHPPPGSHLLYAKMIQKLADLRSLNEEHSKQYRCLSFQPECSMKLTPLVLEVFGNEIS

For `CSc1ccc(C(=O)C(C)(C)N2CCOCC2)cc1`, the outcome in assay [1], in assay [2], in [3], in assay [5], in [6] and in assay [7] was inactive. For the same compound, the compound was called inactive in assay [8], in assay [10], in assay [11], in [12], in [13] and in assay [17]. For the same compound, the Potency entry in assay [4], in assay [9], in assay [14], in assay [15], in assay [16] and in [18] was “inactive” in each case.

Consider `Cc1cc(C)nc(Nc2ccccc2)n1`, for which the result in assay [1], in [3], in assay [6], in assay [7], in assay [8] and in assay [11] was inactive. Further, the result in assay [12], in assay [13] and in assay [17] was inactive. Moreover, the Potency entry in [4], in [9], in assay [14], in assay [15], in assay [16] and in assay [18] was “inactive” each time.

Consider `COC(=O)c1ccccc1S(=O)(=O)NC(=O)N(C)c1nc(C)nc(OC)n1`, for which the compound was called inactive in assay [1], in assay [2], in assay [3], in assay [5], in [6] and in assay [10]. Besides, the compound was called inactive in assay [11], in assay [12], in assay [13] and in assay [17]. For the same compound, the Potency result in assay [19], in assay [14], in assay [15], in [16] and in assay [18] was “inactive” in each case.

For the compound `O=C(CCCN1CCC(n2c(=O)[nH]c3ccccc32)CC1)c1ccc(F)cc1`, the result in [2], in assay [6], in assay [7], in [10], in assay [11] and in [12] was inactive. Also, the compound was classed as inactive in assay [13] and in assay [17]. The Potency entry in assay [4], in [14], in [15], in assay [16] and in assay [18] was “inactive” each time.

As for `C(CCOCC1CO1)COCC1CO1` (stereo unspecified), the compound was classed as inactive in assay [2], in assay [3], in [5], in assay [6], in [7] and in assay [10]. In addition, the outcome in [11], in assay [12], in assay [13] and in assay [17] was inactive. Further, the Potency entry in [9], in [14], in assay [15], in assay [16] and in assay [18] was “inactive” each time.

For the compound `CCN(CC)C(=O)[C@@H]1C=C2c3cccc4[nH]cc(c34)C[C@H]2N(C)C1`, the compound was called inactive in assay [1], in [3], in [5], in assay [6], in [10] and in [11]. Also, the call in assay [12], in assay [13] and in assay [17] was inactive. Besides, the Potency result in assay [9], in assay [14], in assay [15] and in assay [16] was “inactive” throughout.

For the compound `C=CCC1=C(C)[C@@H](OC(=O)[C@@H]2[C@@H](C=C(C)C)C2(C)C)CC1=O`, the result in [2], in [6], in assay [7], in assay [11], in [12] and in assay [13] was inactive. Besides, the values for the Potency in [9], in [15] and in assay [16] were 38.9 µM (active), 54.5 µM (active) and 49 µM (active), respectively. Moreover, the Potency entry in assay [14] was “inactive”.

For the compound `C1CCC(C2CCCCC2)CC1`, the compound was called inactive in assay [2], in [3], in assay [5], in assay [7], in assay [8] and in assay [11]. Also, the compound was classed as inactive in [12], in assay [13] and in assay [17]. In addition, the Potency entry in assay [19], in assay [9], in assay [14] and in assay [16] was “inactive” each time. Further, in assay [18], the Potency is 38.9 µM (active).

In the case of `ClC(Cl)C(Cl)Cl`, the compound was classed as inactive in [2], in assay [5], in [6], in [10], in assay [11] and in assay [12]. Besides, the call in assay [13] and in assay [17] was inactive. The Potency result in assay [19], in assay [4], in assay [9], in assay [14], in assay [16] and in assay [18] was “inactive” in each case.

For the compound `CC(C)NCC(O)c1ccc(N)c(C#N)c1` (stereo unspecified), the compound was classed as inactive in assay [2], in assay [3], in assay [6], in assay [10], in assay [11] and in assay [12]. The compound was called inactive in assay [13] and in assay [17]. In addition, the Potency entry in [14], in assay [20], in [16] and in assay [18] was “inactive” in each case.

As for `COc1cccc2c1cc([N+](=O)[O-])c1c(C(=O)O)cc3c(c12)OCO3`, the Potency entry in assay [4], in assay [14] and in assay [16] was “inactive” throughout. Further, the Potency in assay [9] was 15.5 µM (active); in [20], 15.4 µM (active). In addition, the compound was called inactive in assay [11], in assay [12] and in assay [13].

For the compound `COc1ccc2c(c1OC)CN1CCc3cc4c(cc3C1C2)OCO4` (stereo unspecified), the outcome in [2], in assay [6], in assay [7], in assay [8], in [11] and in [12] was inactive. Further, the compound was called inactive in assay [13] and in assay [17]. Also, the Potency entry in [9], in assay [14], in assay [15] and in [16] was “inactive” throughout.

Regarding `COc1cc(C[C@@H](C)N)c(OC)cc1C`, the compound was called inactive in assay [2], in [3], in assay [5], in [6], in [7] and in [8]. The compound was called inactive in assay [10], in assay [11], in [12], in assay [13] and in assay [17]. In addition, the Potency result in assay [19], in [4], in [9], in assay [14], in assay [20] and in assay [16] was “inactive” each time.
